Records with an inconclusive call do not appear. Calls of active or inactive are those of the source. Rule for the calls, unless noted: active = hit-call score of the fitted dose curve at least 0.9, where 1 is the maximum; inconclusive = response in the unintended direction; inactive = score below 0.9.
Experiments:
[1] = biological target: human Peroxisome Proliferator-activated Receptor alpha (PPARa), PPARA (gene 5465) (UniProt Q07869); test: ATG_PPARa_TRANS: Attagene TRANS-FACTORIAL HepG2 Assay for human Peroxisome Proliferator-activated Receptor alpha (PPARa) (AID 2283001);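 for AC50: potency for gain of reporter signal over DMSO so agonist or activator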
Chain of human Peroxisome Proliferator-activated Receptor alpha (PPARa), PPARA (gene 5465) (Q07869 whole entry, looked up, the tested form may be a part): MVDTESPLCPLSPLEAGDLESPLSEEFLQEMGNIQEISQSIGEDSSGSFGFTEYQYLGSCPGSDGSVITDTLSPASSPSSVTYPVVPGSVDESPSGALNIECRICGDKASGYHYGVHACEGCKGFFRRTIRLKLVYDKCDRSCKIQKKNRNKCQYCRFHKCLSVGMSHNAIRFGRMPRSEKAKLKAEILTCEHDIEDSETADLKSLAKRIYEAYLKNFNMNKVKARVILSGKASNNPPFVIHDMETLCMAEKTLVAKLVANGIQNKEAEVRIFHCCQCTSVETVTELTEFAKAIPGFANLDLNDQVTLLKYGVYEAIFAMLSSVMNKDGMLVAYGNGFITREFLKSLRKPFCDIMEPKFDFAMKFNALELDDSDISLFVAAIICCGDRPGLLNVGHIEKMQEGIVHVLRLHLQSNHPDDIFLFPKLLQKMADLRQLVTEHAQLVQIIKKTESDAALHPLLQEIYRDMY
How it was run: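 Reporter transcripts from GAL4-UAS units in transfected HepG2 were quantified 24 h after dosing. Detection used reverse transcription, PCR, fluorescent primer extension and capillary electrophoresis, with DMSO as baseline.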

[2] = biological target: human Peroxisome Proliferator-activated Receptor delta (PPARd), PPARD (gene 5467) (UniProt Q03181); test: ATG_PPARd_TRANS: Attagene TRANS-FACTORIAL HepG2 Assay for human Peroxisome Proliferator-activated Receptor delta (PPARd) (AID 2283002)
How it was run: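 Read-out is induced reporter mRNA, quantified by RT-PCR with fluorescent labelling and capillary electrophoresis after 24 h dosing. Cells are HepG2 transiently carrying multiple GAL4-UAS reporter units driven by exogenous NR-GAL4 chimeras; DMSO serves as baseline.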

[3] = biological target: Retinoic acid receptor alpha (Homo sapiens) (UniProt P10276); test: ATG_RARa_TRANS: Attagene TRANS-FACTORIAL HepG2 Assay for human Retinoic Acid Receptor alpha (RARa) (AID 2283005)
How it was run: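 Reporter transcripts, measured by RT-PCR with fluorescent labeling and capillary electrophoresis after 24 h dosing, reflect activity of an exogenous human RARa–GAL4 fusion in transiently transfected HepG2. Fitted for increase relative to DMSO.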

[4] = biological target: Peroxisome proliferator-activated receptor gamma (Homo sapiens) (UniProt P37231); test: ATG_PPARg_TRANS: Attagene TRANS-FACTORIAL HepG2 Assay for human Peroxisome Proliferator-activated Receptor-gamma (PPARg) (AID 2283007)
Chain of Peroxisome proliferator-activated receptor gamma (Homo sapiens) (P37231 whole entry, looked up, the tested form may be a part): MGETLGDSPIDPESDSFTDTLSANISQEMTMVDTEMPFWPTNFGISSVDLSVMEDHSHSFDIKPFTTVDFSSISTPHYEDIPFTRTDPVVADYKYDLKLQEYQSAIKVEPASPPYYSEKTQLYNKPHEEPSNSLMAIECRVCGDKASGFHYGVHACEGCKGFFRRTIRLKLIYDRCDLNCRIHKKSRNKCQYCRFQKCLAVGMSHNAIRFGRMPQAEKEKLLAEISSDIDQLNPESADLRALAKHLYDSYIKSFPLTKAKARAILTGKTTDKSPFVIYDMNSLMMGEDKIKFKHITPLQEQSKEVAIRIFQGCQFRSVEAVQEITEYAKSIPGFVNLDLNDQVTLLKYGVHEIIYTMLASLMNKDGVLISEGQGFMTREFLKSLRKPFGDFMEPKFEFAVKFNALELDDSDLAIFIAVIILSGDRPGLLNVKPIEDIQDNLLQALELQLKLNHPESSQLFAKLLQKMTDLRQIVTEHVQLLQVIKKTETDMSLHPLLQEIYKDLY
How it was run: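 Endpoint reflects upward reporter mRNA change versus DMSO controls. Setup: transiently transfected HepG2, GAL4-UAS reporters driven by chimeric NR-Gal4, 24 h incubation, RT-PCR with capillary electrophoresis read-out.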

[5] = biological target: human Retinoic Acid Receptor gamma (RARg), RARG (gene 5916) (UniProt P13631); test: ATG_RARg_TRANS: Attagene TRANS-FACTORIAL HepG2 Assay for human Retinoic Acid Receptor gamma (RARg) (AID 2283009)
Chain of human Retinoic Acid Receptor gamma (RARg), RARG (gene 5916) (P13631 whole entry, looked up, the tested form may be a part): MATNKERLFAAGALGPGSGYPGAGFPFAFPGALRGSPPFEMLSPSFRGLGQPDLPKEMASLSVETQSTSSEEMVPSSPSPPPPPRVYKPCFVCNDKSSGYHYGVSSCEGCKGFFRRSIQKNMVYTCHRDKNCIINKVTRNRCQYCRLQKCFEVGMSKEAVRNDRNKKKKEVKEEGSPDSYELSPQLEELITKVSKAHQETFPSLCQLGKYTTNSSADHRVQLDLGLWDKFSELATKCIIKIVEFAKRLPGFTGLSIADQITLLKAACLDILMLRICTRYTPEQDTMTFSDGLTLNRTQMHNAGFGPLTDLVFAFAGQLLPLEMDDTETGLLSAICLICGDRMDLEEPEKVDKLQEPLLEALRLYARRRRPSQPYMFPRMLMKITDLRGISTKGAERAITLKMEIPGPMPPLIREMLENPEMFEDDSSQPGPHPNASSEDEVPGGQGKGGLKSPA
How it was run: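 HepG2, RARg-GAL4 TRANS system, 24 h exposure; reporter mRNA by RT-PCR + CE fluorescence; increase over DMSO.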

[6] = biological target: human RAR-related Orphan Receptor beta (RORb), RORB (gene 6096) (UniProt Q92753); test: ATG_RORb_TRANS: Attagene TRANS-FACTORIAL HepG2 Assay for human RAR-related Orphan Receptor beta (RORb) (AID 2283010)
Chain of human RAR-related Orphan Receptor beta (RORb), RORB (gene 6096) (Q92753 whole entry, looked up, the tested form may be a part): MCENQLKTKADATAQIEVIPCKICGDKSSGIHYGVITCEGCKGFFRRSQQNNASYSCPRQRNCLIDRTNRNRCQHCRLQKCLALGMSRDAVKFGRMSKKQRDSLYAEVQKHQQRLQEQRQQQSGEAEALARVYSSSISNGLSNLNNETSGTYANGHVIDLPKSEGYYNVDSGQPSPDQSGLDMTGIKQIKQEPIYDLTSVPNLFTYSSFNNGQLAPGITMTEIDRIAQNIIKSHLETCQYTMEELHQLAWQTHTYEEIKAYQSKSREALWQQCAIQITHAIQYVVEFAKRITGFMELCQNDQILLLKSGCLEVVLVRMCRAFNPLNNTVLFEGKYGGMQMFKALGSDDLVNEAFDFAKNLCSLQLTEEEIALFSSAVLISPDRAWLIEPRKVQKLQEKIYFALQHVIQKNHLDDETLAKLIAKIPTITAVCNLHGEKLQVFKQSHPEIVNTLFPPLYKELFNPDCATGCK
How it was run: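 In this TRANS-format test, human HepG2 cells express chimeric NR-Gal4 fusion proteins driving GAL4-UAS reporters. After 24 h dosing, reporter transcripts are measured by fluorescent RT-PCR/capillary electrophoresis, with DMSO as negative control.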

[7] = biological target: human RAR-related Orphan Receptor gamma (RORg), RORC (gene 6097) (UniProt P51449); test: ATG_RORg_TRANS: Attagene TRANS-FACTORIAL HepG2 Assay for human RAR-related Orphan Receptor gamma (RORg) (AID 2283011)
Chain of human RAR-related Orphan Receptor gamma (RORg), RORC (gene 6097) (P51449 whole entry, looked up, the tested form may be a part): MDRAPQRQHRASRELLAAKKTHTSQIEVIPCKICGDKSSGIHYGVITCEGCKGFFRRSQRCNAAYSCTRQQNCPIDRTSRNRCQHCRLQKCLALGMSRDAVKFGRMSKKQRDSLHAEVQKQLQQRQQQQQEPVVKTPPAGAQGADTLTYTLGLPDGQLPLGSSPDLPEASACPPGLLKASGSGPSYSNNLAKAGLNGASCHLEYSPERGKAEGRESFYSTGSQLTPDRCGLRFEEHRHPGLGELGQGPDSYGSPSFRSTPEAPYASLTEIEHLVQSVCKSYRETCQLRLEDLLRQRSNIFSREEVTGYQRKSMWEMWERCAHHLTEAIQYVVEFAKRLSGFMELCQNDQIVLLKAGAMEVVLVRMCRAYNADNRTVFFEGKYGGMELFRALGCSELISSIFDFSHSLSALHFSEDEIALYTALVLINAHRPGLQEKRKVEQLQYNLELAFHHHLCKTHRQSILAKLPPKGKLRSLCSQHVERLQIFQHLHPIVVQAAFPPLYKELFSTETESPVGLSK
How it was run: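 Reporter transcripts from a transfected RORg-GAL4 chimera in HepG2 cells were quantified 24 h after dosing by RT-PCR, 6-FAM labelling, HpaI digestion and capillary electrophoresis; increases over DMSO baseline were fitted.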

[8] = biological target: human Retinoid X Receptor beta (RXRb), RXRB (gene 6257) (UniProt P28702); test: ATG_RXRb_TRANS: Attagene TRANS-FACTORIAL HepG2 Assay for human Retinoid X Receptor beta (RXRb) (AID 2283013)
Chain of human Retinoid X Receptor beta (RXRb), RXRB (gene 6257) (P28702 whole entry, looked up): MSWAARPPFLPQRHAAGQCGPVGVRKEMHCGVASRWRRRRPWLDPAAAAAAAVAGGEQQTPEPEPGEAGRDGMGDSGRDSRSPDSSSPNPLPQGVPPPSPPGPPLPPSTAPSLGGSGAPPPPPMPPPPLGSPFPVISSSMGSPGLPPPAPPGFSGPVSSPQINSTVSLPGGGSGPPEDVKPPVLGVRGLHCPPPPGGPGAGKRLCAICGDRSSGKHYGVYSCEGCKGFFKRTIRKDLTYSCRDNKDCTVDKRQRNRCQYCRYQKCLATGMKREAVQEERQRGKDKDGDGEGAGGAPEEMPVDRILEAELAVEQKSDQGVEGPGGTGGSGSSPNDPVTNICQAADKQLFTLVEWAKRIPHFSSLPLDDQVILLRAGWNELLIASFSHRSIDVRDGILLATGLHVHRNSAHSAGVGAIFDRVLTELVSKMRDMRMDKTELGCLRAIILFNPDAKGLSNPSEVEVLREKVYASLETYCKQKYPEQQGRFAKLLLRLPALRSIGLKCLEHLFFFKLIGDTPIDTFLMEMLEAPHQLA
How it was run: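 Multiplexed TRANS reporter assay in HepG2; 24 h dosing; reporter mRNA by RT-PCR/CE fluorescence; gain-of-signal relative to DMSO.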

[9] = biological target: human Thyroid Receptor alpha (THRa1), THRA (gene 7067) (UniProt P10827); test: ATG_THRa1_TRANS: Attagene TRANS-FACTORIAL HepG2 Assay for human Thyroid Receptor alpha (THRa1) (AID 2283014)
Chain of human Thyroid Receptor alpha (THRa1), THRA (gene 7067) (P10827 whole entry, looked up, the tested form may be a part): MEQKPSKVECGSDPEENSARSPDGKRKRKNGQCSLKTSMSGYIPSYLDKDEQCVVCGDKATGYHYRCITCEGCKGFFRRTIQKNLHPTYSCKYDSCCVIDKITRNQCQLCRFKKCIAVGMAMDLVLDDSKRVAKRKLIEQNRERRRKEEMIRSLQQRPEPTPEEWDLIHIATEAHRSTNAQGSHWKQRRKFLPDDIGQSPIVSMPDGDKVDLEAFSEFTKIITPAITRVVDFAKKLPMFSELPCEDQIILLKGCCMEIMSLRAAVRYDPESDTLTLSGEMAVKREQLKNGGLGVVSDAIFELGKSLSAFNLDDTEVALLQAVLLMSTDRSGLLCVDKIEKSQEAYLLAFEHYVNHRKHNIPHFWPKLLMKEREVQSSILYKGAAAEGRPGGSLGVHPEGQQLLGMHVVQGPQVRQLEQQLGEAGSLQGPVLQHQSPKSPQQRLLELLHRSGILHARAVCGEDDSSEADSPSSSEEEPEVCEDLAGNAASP
How it was run: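 Transcripts from GAL4-UAS-driven reporters, measured after 24 h compound exposure by RT-PCR plus capillary electrophoresis of 6-FAM-labeled fragments, were fitted for gain of signal relative to DMSO. Cells: transiently transfected HepG2 expressing NR-Gal4 chimeras.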

[10] = biological target: Retinoic acid receptor RXR-alpha (Homo sapiens) (UniProt P19793); test: ATG_RXRa_TRANS: Attagene TRANS-FACTORIAL HepG2 Assay for human Retinoid X Receptor alpha (RXRa) (AID 2283012)
Chain of Retinoic acid receptor RXR-alpha (Homo sapiens) (P19793 whole entry, looked up, the tested form may be a part): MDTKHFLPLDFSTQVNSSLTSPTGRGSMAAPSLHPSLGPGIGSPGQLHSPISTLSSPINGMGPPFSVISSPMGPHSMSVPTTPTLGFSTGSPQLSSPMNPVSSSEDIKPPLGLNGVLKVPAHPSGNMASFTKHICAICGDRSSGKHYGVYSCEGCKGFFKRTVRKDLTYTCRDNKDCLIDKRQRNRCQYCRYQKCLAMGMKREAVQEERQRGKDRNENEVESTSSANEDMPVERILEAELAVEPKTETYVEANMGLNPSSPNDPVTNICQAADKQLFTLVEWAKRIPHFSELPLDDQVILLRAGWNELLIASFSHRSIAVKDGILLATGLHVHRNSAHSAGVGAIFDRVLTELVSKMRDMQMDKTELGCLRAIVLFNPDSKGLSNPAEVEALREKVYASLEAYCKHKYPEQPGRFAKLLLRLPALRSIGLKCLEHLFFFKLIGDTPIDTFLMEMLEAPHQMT
How it was run: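 Cells (HepG2) carried transiently transfected GAL4-responsive reporter units. Following a 24 h chemical incubation, reporter mRNA induction was read via RT-PCR fragment analysis; DMSO served as negative control and baseline.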

[11] = biological target: human Retinoic Acid Receptor beta (RARb), RARB (gene 5915) (UniProt P10826); test: ATG_RARb_TRANS: Attagene TRANS-FACTORIAL HepG2 Assay for human Retinoic Acid Receptor beta (AID 2283004)
How it was run: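 Induction of reporter mRNA from a chimeric RARb-Gal4 construct was measured by RT-PCR, FAM labelling, HpaI digestion and capillary electrophoresis. Measurements followed 24 h compound treatment of transiently transfected human HepG2 liver cells, with DMSO as baseline.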

[12] = biological target: Nuclear receptor subfamily 1 group I member 2 (Homo sapiens) (UniProt O75469); test: ATG_PXR_TRANS: Attagene TRANS-FACTORIAL HepG2 Assay for human Pregnane X Receptor (PXR) (AID 2283008)
Chain of Nuclear receptor subfamily 1 group I member 2 (Homo sapiens) (O75469 whole entry, looked up, the tested form may be a part): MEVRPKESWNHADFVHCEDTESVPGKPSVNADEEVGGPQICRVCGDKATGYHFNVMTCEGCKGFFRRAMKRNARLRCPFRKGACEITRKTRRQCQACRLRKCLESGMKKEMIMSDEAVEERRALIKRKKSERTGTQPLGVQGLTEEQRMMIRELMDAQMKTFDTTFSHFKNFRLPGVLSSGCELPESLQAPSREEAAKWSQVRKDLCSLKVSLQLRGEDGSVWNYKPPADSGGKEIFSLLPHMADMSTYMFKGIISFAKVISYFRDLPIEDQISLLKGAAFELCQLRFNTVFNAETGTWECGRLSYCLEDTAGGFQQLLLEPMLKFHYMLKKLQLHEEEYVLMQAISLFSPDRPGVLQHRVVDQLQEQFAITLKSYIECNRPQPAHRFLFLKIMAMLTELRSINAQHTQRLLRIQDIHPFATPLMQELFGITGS
How it was run: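 HepG2 cells transiently transfected with GAL4-UAS reporter units and PXR-Gal4 chimera, exposed 24 h. Reporter mRNA quantified by RT-PCR, fluorescent labelling, HpaI digestion and capillary electrophoresis; gain of signal vs DMSO.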

[13] = read-out: Intercellular Adhesion Molecule 1 (ICAM1), ICAM1 (gene 3383); test: BSK_3C_ICAM1: BioMAP Diversity Plus: 3C Assay for Intercellular Adhesion Molecule 1 (ICAM1) Biomarker Activity (AID 2283003; active = hit-call score of the fitted dose curve at least 0.9, where 1 is the maximum; inactive = score below 0.9); settings: primary human endothelial cells (HUVEC); actives raise or lower the signal
How it was run: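 Human vascular endothelial primary cells, 3C conditions, 24 h treatment. ICAM-1 by ELISA.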

[14] = BSK_3C_Proliferation: Cell Proliferation Assessment in the BioMAP Diversity Plus: 3C Assay (AID 2283006; active = hit-call score of the fitted dose curve at least 0.9, where 1 is the maximum; inactive = score below 0.9); settings: primary human endothelial cells (HUVEC)
How it was run: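 Proliferation of human vascular endothelial primary cells after 48 h dosing, quantified as SRB-stained protein at 560 nm relative to DMSO.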

[15] = read-out: E-selectin (Homo sapiens) (UniProt P16581); test: BSK_3C_Eselectin: BioMAP Diversity Plus: 3C Assay for Eselectin Biomarker Activity (AID 2283015; active = hit-call score of the fitted dose curve at least 0.9, where 1 is the maximum; inactive = score below 0.9;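 for outcome: cell surface E-selectin protein quantified by ELISA 24 h after dosing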); settings: primary human endothelial cells (HUVEC); actives raise or lower the signal
How it was run: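 E-selectin ELISA readout, fitted bidirectionally relative to DMSO, taken 24 h post-dosing in HUVEC cultures of the 3C system. Overt cytotoxicity tracked with sulforhodamine B staining of parallel wells.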

[16] = read-out: Monocyte Chemoattractant Protein-1 (MCP1), CCL2 (gene 6347); test: BSK_3C_MCP1: BioMAP Diversity Plus: 3C Assay for Monocyte Chemoattractant Protein-1 (MCP1) Biomarker Activity (AID 2283017; active = hit-call score of the fitted dose curve at least 0.9, where 1 is the maximum; inactive = score below 0.9); settings: primary human endothelial cells (HUVEC); actives raise or lower the signal
How it was run: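 MCP-1 was measured by ELISA 24 h after dosing in primary HUVEC 3C cultures and fitted in both directions relative to DMSO; cytotoxicity was checked by SRB total-protein staining in parallel wells.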

[17] = read-out: Monocyte Chemoattractant Protein-1 (MCP1), CCL2 (gene 6347); test: BSK_4H_MCP1: BioMAP Diversity Plus: 4H Assay for Monocyte Chemoattractant Protein-1 (MCP1) Biomarker Activity (AID 2283018; active = hit-call score of the fitted dose curve at least 0.9, where 1 is the maximum; inactive = score below 0.9); settings: primary human endothelial cells (HUVEC); actives raise or lower the signal
How it was run: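 Readout: MCP-1 ELISA on compound-treated HUVEC, sampled 24 h post-dosing. Baseline and negative control DMSO; bidirectional fit. Overt toxicity checked alongside by sulforhodamine B protein staining at time of biomarker measurement.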

[18] = read-out: Interleukin-1 alpha (IL1a), IL1A (gene 3552); test: BSK_BE3C_IL1a: BioMAP Diversity Plus: BE3C Assay for Interleukin-1 alpha (IL1a) Biomarker Activity (AID 2283016; active = hit-call score of the fitted dose curve at least 0.9, where 1 is the maximum; inactive = score below 0.9); settings: primary human bronchial epithelial cells; actives raise or lower the signal
How it was run: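 Cultures of primary human bronchial epithelial cells receive test chemical. After 24 h, IL-1a is quantified by ELISA, while parallel wells are fixed in TCA and SRB-stained for total protein. Changes in either direction are fitted relative to DMSO.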

[19] = read-out: Human Leukocyte Antigen - DR isotype (HLADR), HLA-DRA (gene 3122); test: BSK_3C_HLADR: BioMAP Diversity Plus: 3C Assay for Human Leukocyte Antigen - DR isotype (HLADR) Biomarker Activity (AID 2283019; active = hit-call score of the fitted dose curve at least 0.9, where 1 is the maximum; inactive = score below 0.9;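 note: ELISA of cell-surface HLA-DR on HUVEC 24 h after dosing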); settings: primary human endothelial cells (HUVEC); actives raise or lower the signal
How it was run: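 Bidirectional fitting against DMSO was applied to the HLA-DR ELISA signal from human umbilical vein endothelial cells, 24 h post-dose. Cytotoxicity came from parallel SRB total-protein staining; 3C proliferation was counted by SRB at 48 h.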

Chain of E-selectin (Homo sapiens) (P16581 whole entry, looked up): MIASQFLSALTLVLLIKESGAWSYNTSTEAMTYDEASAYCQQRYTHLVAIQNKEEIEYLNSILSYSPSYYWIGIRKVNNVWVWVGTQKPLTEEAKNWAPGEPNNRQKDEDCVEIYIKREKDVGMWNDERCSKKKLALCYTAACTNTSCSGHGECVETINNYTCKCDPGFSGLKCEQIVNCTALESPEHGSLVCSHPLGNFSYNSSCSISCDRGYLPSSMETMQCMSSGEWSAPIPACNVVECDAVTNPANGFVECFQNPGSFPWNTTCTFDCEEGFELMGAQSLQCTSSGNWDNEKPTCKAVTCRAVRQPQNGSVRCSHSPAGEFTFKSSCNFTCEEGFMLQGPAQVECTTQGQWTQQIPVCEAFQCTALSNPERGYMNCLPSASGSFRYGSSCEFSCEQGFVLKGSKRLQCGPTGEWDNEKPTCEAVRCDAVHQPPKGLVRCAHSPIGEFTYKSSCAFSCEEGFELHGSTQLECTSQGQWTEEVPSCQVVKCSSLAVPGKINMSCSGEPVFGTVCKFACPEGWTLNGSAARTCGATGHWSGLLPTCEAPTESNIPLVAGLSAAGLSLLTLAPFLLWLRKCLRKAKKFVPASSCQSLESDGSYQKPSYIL

SMILES: CCC(=O)OC(C)c1ccccc1 (stereo not drawn)
- outcome [1]: inactive
- outcome [2]: inactive
- outcome [3]: inactive
- outcome [4]: inactive
- outcome [5]: inactive
- outcome [6]: inactive
- outcome [7]: inactive
- outcome [8]: inactive
- outcome [9]: inactive

SMILES: CCCCCCCCCCCC(=O)Cl
- outcome [1]: inactive
- AC50 [2]: 125 µM (active)
- AC50 [4]: 72.9 µM (active)
- outcome [5]: inactive
- outcome [10]: inactive
- AC50 [8]: 38.5 µM (active)

SMILES: CCCCOC(=O)C(C)O (stereo not drawn)
- outcome [1]: inactive
- outcome [2]: inactive
- outcome [11]: inactive
- outcome [4]: inactive
- outcome [5]: inactive
- outcome [8]: inactive
- outcome [9]: inactive

SMILES: CCC/C=C/CO
- outcome [1]: inactive
- outcome [2]: inactive
- outcome [3]: inactive
- outcome [4]: inactive
- outcome [12]: inactive
- outcome [6]: inactive
- outcome [10]: inactive
- outcome [8]: inactive

SMILES: OCCCCC(F)(F)C(F)(F)C(F)(F)C(F)(F)F
- outcome [1]: inactive
- outcome [2]: inactive
- outcome [13]: inactive
- outcome [14]: inactive
- outcome [4]: inactive
- outcome [5]: inactive
- outcome [15]: inactive
- outcome [16]: inactive
- outcome [17]: inactive

SMILES: NC(=O)C(F)(F)C(F)(F)C(F)(F)C(F)(F)C(N)=O
- outcome [1]: inactive
- outcome [2]: inactive
- outcome [13]: inactive
- outcome [4]: inactive
- outcome [12]: inactive
- outcome [6]: inactive
- outcome [9]: inactive
- outcome [15]: inactive
- outcome [18]: inactive
- outcome [16]: inactive
- outcome [17]: inactive
- outcome [19]: inactive

SMILES: O=C(O)CCC(F)(F)C(F)(F)C(F)(F)C(F)(F)C(F)(F)C(F)(F)C(F)(F)F
- outcome [1]: inactive
- outcome [2]: inactive
- outcome [13]: inactive
- AC50 [4]: 150 µM (active)
- outcome [12]: inactive
- outcome [6]: inactive
- outcome [7]: inactive
- outcome [10]: inactive
- AC50 [8]: 41.3 µM (active)
- outcome [15]: inactive
- outcome [18]: inactive
- outcome [16]: inactive
- outcome [17]: inactive
- outcome [19]: inactive

SMILES: N#Cc1ccccc1O
- outcome [1]: inactive
- outcome [2]: inactive
- outcome [3]: inactive
- outcome [4]: inactive
- outcome [12]: inactive
- outcome [5]: inactive
- outcome [6]: inactive
- outcome [7]: inactive
- outcome [8]: inactive

SMILES: CCCCCC/C=C/CCCCCCCC(=O)O
- AC50 [1]: 37.6 µM (active)
- outcome [2]: inactive
- outcome [4]: inactive
- outcome [5]: inactive
- outcome [6]: inactive
- outcome [7]: inactive
- AC50 [10]: 100 µM (active)

SMILES: CCCCCCCC/C=C\CCCCCCCC(=O)OCC(O)CO (stereo not drawn)
- AC50 [1]: 27.7 µM (active)
- outcome [2]: inactive
- AC50 [4]: 27.3 µM (active)
- outcome [12]: inactive
- outcome [9]: inactive

SMILES: Cc1cc(C)c(O)c(C(C)(C)C)c1
- outcome [1]: inactive
- outcome [2]: inactive
- AC50 [13]: 30.4 µM (active)
- outcome [4]: inactive
- AC50 [12]: 16.2 µM (active)
- outcome [6]: inactive
- outcome [7]: inactive
- AC50 [8]: 28.9 µM (active)
- outcome [9]: inactive
- AC50 [15]: 28.9 µM (active)
- AC50 [18]: 32.6 µM (active)
- AC50 [16]: 29 µM (active)
- AC50 [17]: 30.7 µM (active)

SMILES: CC(C)Nc1ccc(NC(C)C)c2c1C(=O)c1ccccc1C2=O
- outcome [1]: inactive
- outcome [2]: inactive
- outcome [11]: inactive
- outcome [4]: inactive
- AC50 [12]: 0.16 µM (active)
- outcome [5]: inactive
- outcome [10]: inactive
- outcome [8]: inactive
- outcome [9]: inactive

From PubChem BioAssay (EPA / NIEHS)
